Source: PubChem BioAssay (several laboratories)
A selection: hits, their analogues and other compounds. The true share with any hit is near 3.6%.
Anthrax LF inh2 – Bacillus anthracis LF protease inhibitors, primary screen, biochemical, multiplex microsphere, MLPCN library | Lethal factor (Bacillus anthracis), P15917 | multiplex microsphere protease cleavage assay | inhibition, % at 10 µM | hit rate 0.12% among 360,000 | AID 588501, 2011
BoNT-A LC inh2 – BoNT/A light chain protease inhibitors, primary screen, biochemical, flow cytometry, MLPCN library; multiplex microsphere protease substrate cleavage; inhibition, % at 10 µM; hit rate 0.17% among 360,000
BoNT-F LC inh – BoNT/F light chain protease inhibitors, primary screen, biochemical, flow cytometry, MLPCN library | Botulinum neurotoxin type F light chain protease (Clostridium botulinum) | Multiplex microsphere protease cleavage assay | inhibition, % at 10 µM | hit rate 0.22% among 360,000; in the data active = inhibition above about 35%, passing the limit was not always enough; inconclusive = no clear call, values can overlap the other calls
MazEF act – activators of E. coli MazEF toxin-antitoxin RNase, primary screen, biochemical, fluorescence, uHTS; FAM/BHQ RNA-DNA oligo cleavage fluorescence, 5 h; activation, % at 20 µM; hit rate 0.32% among 350,000; in the data active = activation above about 50%
Target sequence (P0AE70 whole entry, looked up): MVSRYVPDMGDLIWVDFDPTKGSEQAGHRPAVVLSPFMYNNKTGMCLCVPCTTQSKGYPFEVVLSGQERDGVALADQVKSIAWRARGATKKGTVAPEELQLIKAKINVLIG
Bead autofluor – compound fluorescence in toxin protease inhibitor counterscreen; compound autofluorescence counterscreen, microsphere flow cytometry; hits give high values; fluorescence intensity (concentration not given with the values); hit rate 3.1% among 360,000; AID 624483; in the data active = fluorescence intensity above about 16000; inconclusive = no clear call, values can overlap the other calls
Numbers stand for hits; . = inactive; ? = inconclusive; / = no result shown. Cut-off read from the data, not from the text of the source, unless noted: active = inhibition above about 30%; inconclusive = no clear call, values can overlap the other calls; inactive = below that.

SMILES	Anthrax LF inh2	BoNT-A LC inh2	BoNT-F LC inh	MazEF act	Bead autofluor
FC(F)(F)c1ccc(Oc2ccc3c(C(F)(F)F)cc(C(F)(F)F)nc3n2)cc1	.	.	.	.	22830
CS(=O)(=O)N(CC(=O)NCCSCc1ccccc1)c1ccccc1F	.	.	.	.	.
CCOC(=O)C1=C(c2ccccc2)Nc2ncnn2C1c1ccccn1 (centres undefined)	.	.	.	.	.
COCCCn1c(SCC(=O)NCc2ccco2)nc2sc3c(c2c1=O)CCC3	.	.	.	.	19443
COCCCNC(=O)Cn1cc(C(C)=O)c2ccccc21	.	.	.	.	20880
COC(=O)n1c(=O)oc2cc(S(=O)(=O)N3CCCCC3)ccc21	.	?	.	.	21823
O=C(COC(=O)c1ccccc1F)NC1CC1	.	.	.	.	?
COc1ccc(C(=O)N(CC2CCCO2)C(C(=O)NC2CCCC2)c2ccc(Cl)cc2)cc1OC (centres undefined)	.	.	.	.	21196
O=[N+]([O-])c1ccc(N2CCCC2)c2ncccc12	.	.	.	101	.
CCn1cc(/C=C(\NC(=O)c2ccccc2)C(=O)NCCN2CCOCC2)c2ccccc21	.	.	.	.	.
COc1cc(CO)ccc1Oc1nnnn1-c1ccc(C(N)=O)cc1	.	.	.	.	16480
COc1ccc(CC(N)c2csc(Nc3cc(NCc4ccco4)ncn3)n2)cc1 (centres undefined)	.	.	.	/	.
CC1([N+](=O)[O-])COP(=O)(Nc2cccc(Br)c2)OC1 (centres undefined)	.	.	.	.	16672
Clc1ccc(Cc2ccccc2)nn1	.	.	.	.	21162
Clc1ccc(OCCCc2nc(-c3cccnc3)no2)c(Cl)c1	.	.	.	.	21481
Cc1ccc(-c2csc(NC(=O)CSc3nc(C)cc(=O)[nH]3)n2)cc1	/	/	/	.	/
COCCCNCCCCOc1c(Cl)cc(C)cc1Br	.	?	.	.	22891
CCCOc1ccc(OCC(=O)c2[nH]c(C)c(C(C)=O)c2C)cc1	.	.	.	.	.
Cc1ccc(S(=O)(=O)N2CCN(C(=O)CN3CCCSc4ccccc43)CC2)cc1	.	.	.	.	.
O=C(c1cc(Cl)cc(Cl)c1)N1CCC2CC1c1cc(N3CCCCC3)ccc12 (centres undefined)	.	.	.	.	24126
c1ccn2c(c1)nc1c2nc2ccccn21	.	.	.	.	21237
COc1cccc(S(=O)(=O)N(C)C[C@@H]2OCc3cn(nn3)CCCC(=O)N([C@@H](C)CO)C[C@H]2C)c1	.	.	.	.	.
Cc1cc(C)c(C#N)c(Oc2ccccc2)n1	.	.	.	.	.
Cc1cc2c(n1-c1ccc(Cl)cc1)CC(C)(C)CC2=O	.	.	.	.	19623
C=CCn1c(SCC(=O)NC(=O)NCc2ccco2)nc2sc(CC)cc2c1=O	.	.	.	.	.
SMILES	Anthrax LF inh2	BoNT-A LC inh2	BoNT-F LC inh	MazEF act	Bead autofluor
O=C(c1ccccc1)c1c2c(cc3sc4ccccc4[n+]13)-c1cccc3cccc-2c13	.	73.3	.	.	.
O=C(O)c1ccccc1-c1ccccc1C(=O)NCc1ccco1	.	.	.	.	.
COc1cccc(-n2nnc3c(=O)n(Cc4ccc(F)cc4)cnc32)c1	.	.	.	.	.
CC1=CC(C)(C)N(C(=O)c2ccccc2)c2ccccc21	.	.	.	.	23091
Cc1ccnc(NS(=O)(=O)c2ccc(N=CC3=C(O)CC(C)(C)CC3=O)cc2)n1	.	?	.	.	22067
COc1ccc(-c2cc(=O)oc3c(C)c(OCc4nn[nH]n4)ccc23)cc1	.	?	.	.	23374
Cn1c(=O)oc2cc(S(=O)(=O)NCCC(=O)NCCc3ccc(Cl)cc3)ccc21	.	.	.	.	19293
O=S(=O)(Nc1ncccn1)c1ccc(NC(=S)N2CCN(Cc3ccc(F)cc3Cl)CC2)cc1	.	.	.	.	.
COc1ccc(CN2CCN(C)CC2)cc1OCc1ccccc1	.	.	.	.	20197
Cc1ccc2c(c1)CCCN2C(=O)c1c(C)noc1C	.	.	.	.	22666
